The test system of test [1] is Zika virus NS2B-NS3 protease (unlinked complex). In words: Primary screen GU Rhodamine qHTS for Zika virus inhibitors: Unlinked NS2B-NS3 protease assay (AID 1347159). Further: nearly all actives have a fitted effect of over 60% in size. The settings on record: Recombinant ZIKV NS2B-NS3 protease, Rhodamine110 substrate fluorescence; series mostly up to 107 µM. Put shortly:
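Unlinked NS2B/NS3, 25 nM; Rhod110 peptide, 1.5 microM; compounds, up to 114 microM. Reaction run 15 min at RT in 10 mM Tris-HCl pH 8.0, 0.01% Tween 20; kinetic fluorescence change fitted with a 4-parameter Hill model.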
In general terms: In qHTS, concentration-response curves come from the screen itself.

Test [2] concerns Zika virus NS2B-NS3 protease (linked construct). In words: Primary screen NINDS Rhodamine qHTS for Zika virus inhibitors (AID 1347160). Further: nearly all actives have a fitted effect of over 55% in size. The settings on record: purified NS2B-NS3 protease, Rhodamine110 substrate fluorescence; series mostly up to 57.1 µM. Put shortly:
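Single-chain NS2B-NS3 protease, 25 nM, pH 8.0; compounds preincubated 15 min. Activity: Rhodamine110 release from 1.5 microM substrate over 15 min, room temperature, data fitted to 4-parameter Hill.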

Molecules are shown by their SMILES. Results filed as inconclusive are left out. Unmarked numbers belong to inactive results. Calls of active or inactive are those of the source. The call rests on the fitted dose curve; in most records, active means well fitted inhibition curve with a large enough effect; inconclusive means small, poorly fitted or top-dose-only effect; inactive means no such curve, though single readings can be large or run the other way.
On the % scale 0 is the no-effect control and ±100 the full control effect; potency means the concentration at half of the fitted maximal effect.

For the compound `CC(=O)CC1CCC(C(C)C(=O)OCC(O)CO)O1` (stereo unspecified), the Potency result in test [1] and in test [2] was “inactive” throughout.

In the case of `O=C(Nc1nc2ccccc2n1CCc1ccccc1)c1ccccc1`, the Potency entry in test [1] and in test [2] was “inactive” throughout.

Turning to `CC/C=C\[C@H](O)[C@H](O)C1=C(C)C(=O)[C@]2(O1)C(=O)N[C@@](OC)(C(=O)c1ccccc1)[C@@H]2O`, the Potency result in test [1] and in test [2] was “inactive” throughout.

`C=CC(=O)Nc1cc(Nc2ncc(Cl)c(-c3c[nH]c4ccccc34)n2)c(OC)cc1N(C)CCN(C)C`: the Potency result in test [1] and in test [2] was “inactive” each time.

On to `COc1cc(/C=C/C(=O)O[C@H]2[C@H](O)[C@@H](CO)O[C@@]2(CO)O[C@H]2O[C@H](CO)[C@@H](O)[C@H](O)[C@H]2O)ccc1O`, for which the Potency result in test [1] and in test [2] was “inactive” throughout.

Take `CN1CCN(C2CCC(n3cc(-c4ccc(Oc5ccccc5)cc4)c4c(N)ncnc43)CC2)CC1` (stereo unspecified): the Potency result in test [1] and in test [2] was “inactive” each time.

Regarding `COc1cc(C(=O)NC2CCN(C)CC2)c(F)cc1Nc1ncc2c(n1)N(C1CCCC1)CC(F)(F)C(=O)N2C`, the Potency result in test [1] and in test [2] was “inactive” each time.

In the case of `CCC(C)C(=O)OC1CC(O)C23C4OCC5(C(O)CC2C1(C)C(O)O4)C3C(=O)C(O)C1(C)C(O)(c2ccoc2)CC2OC251` (stereo unspecified), the Potency result in test [1] and in test [2] was “inactive” throughout.

Consider `Cn1cc(-c2ccc3nnc(Sc4ccc5nn(C)cc5c4)n3n2)cn1`, for which the Potency result in test [1] and in test [2] was “inactive” each time.

For `COc1cc2c(cc1OC)N1C(=O)C[C@]34C=CCN5CC[C@@H]2[C@@H](CC3)[C@]514`, the Potency entry in test [1] and in test [2] was “inactive” in each case.

For the compound `CC(=O)O[C@@H]1[C@H](O)[C@@H](O[C@@H]2O[C@@H](C)[C@H](O[C@@H]3OC[C@@H](O)[C@H](O[C@@H]4OC[C@@H](O)[C@H](O)[C@H]4O)[C@H]3O)[C@@H](O[C@@H]3O[C@H](CO)[C@@H](O)[C@H](O)[C@H]3O)[C@H]2O)[C@H](OC(=O)[C@]23CCC(C)(C)C[C@H]2C2=CCC4[C@@]5(C)CC[C@H](O[C@@H]6O[C@H](C(=O)O)[C@@H](O)[C@H](O[C@@H]7OC[C@@H](O)[C@H](O)[C@H]7O)[C@H]6O[C@@H]6O[C@H](CO)[C@H](O)[C@H](O)[C@H]6O)[C@@](C)(C=O)C5CC[C@@]4(C)[C@]2(C)CC3)O[C@@H]1C` (stereo partly specified), the activity change, negative = inhibition in test [1] was -1.88% [at 19.1 µM]; in test [2], 7.65% [at 10.7 µM].

As for `CC1CCC2(OC1)OC1CC3C4CC=C5CC(O)CC(O[C@@H]6OC[C@@H](O)[C@H](O)[C@H]6O)C5(C)C4CCC3(C)C1(O)C2C` (stereo partly specified), the Potency entry in test [1] and in test [2] was “inactive” throughout.

For the compound `O=C1CCC(c2ccccc2)(C2CCN(Cc3ccc(I)cc3)CC2)C(=O)N1` (stereo unspecified), the Potency result in test [1] and in test [2] was “inactive” each time.

In the case of `Cc1ncc(CCCN(C)C)cc1Nc1ncc2c(n1)-c1ccc(C(F)(F)F)cc1NC(=S)C2`, the Potency entry in test [1] and in test [2] was “inactive” in each case.

`COc1cc(/C=C/C=O)cc(OC)c1O[C@@H]1O[C@H](CO)[C@@H](O)[C@H](O)[C@H]1O`: the Potency entry in test [1] and in test [2] was “inactive” in each case.

Take `COc1cc(/C=C/CO)cc(OC)c1O[C@@H]1O[C@H](CO[C@@H]2O[C@H](CO)[C@@H](O)[C@H](O)[C@H]2O)[C@@H](O)[C@H](O)[C@H]1O`: the Potency entry in test [1] and in test [2] was “inactive” in each case.

As for `c1ccc(-c2csc(N3CCOCC3)n2)cc1`, the Potency result in test [1] and in test [2] was “inactive” in each case.

As for `COC(=O)/C=C/C12COC(C)(C)C1C(O)C(OC(C)=O)C1(C)C2CCC2(C)C(c3ccoc3)OC(=O)C3OC321` (stereo unspecified), the Potency entry in test [1] and in test [2] was “inactive” each time.

Take `CCN(CC)CCN(Cc1ccc(-c2ccc(C(F)(F)F)cc2)cc1)C(=O)Cn1c(SCc2ccc(F)cc2)nc(=O)c2c1CCC2`: the Potency entry in test [1] and in test [2] was “inactive” throughout.

For the compound `CC(Cc1cc2c(c(C(N)=O)c1)N(CCCO)CC2)NCCOc1ccccc1OCC(F)(F)F` (stereo unspecified), the Potency entry in test [1] and in test [2] was “inactive” in each case.

As to `C[C@@H]1COCCN1c1cc(C2(S(C)(=O)=O)CC2)nc(-c2cccc3[nH]ccc23)n1`, the Potency entry in test [1] and in test [2] was “inactive” each time.

In the case of `CC1(C)CCC2(C(=O)OC3OCC(O)C(O)C3O)CCC3(C)C(=CCC4C5(C)CC(O)C(OC6OC(COC7OCC(O)C(O)C7O)C(O)C(O)C6O)C(C)(C)C5CCC43C)C2C1` (stereo unspecified), the Potency entry in test [1] and in test [2] was “inactive” throughout.

Consider `Cc1cc(Nc2ncc3cc(-c4c(Cl)cccc4Cl)c(=O)n(C)c3n2)ccc1F`, for which the Potency result in test [1] and in test [2] was “inactive” each time.

For `CCNC(=O)Nc1ncc(-c2cc(-c3c(C)cc(OC)cc3C)nc(-c3cnccn3)n2)s1`, the Potency entry in test [1] and in test [2] was “inactive” in each case.

As for `CCn1c(=O)c(-c2ccn[nH]2)cc2c(C)nc(N)nc21`, the Potency entry in test [1] and in test [2] was “inactive” each time.

With `Nc1ncnc2c1ncn2CCNCCCCCO`, the Potency entry in test [1] and in test [2] was “inactive” throughout.

As for `C=C[C@H]1[C@H](O[C@@H]2O[C@H](CO)[C@@H](O)[C@H](O)[C@H]2O)OC=C(C(=O)OC)[C@H]1C[C@@H]1c2cc(O)c(O)cc2CCN1C(C)=O`, the Potency result in test [1] and in test [2] was “inactive” throughout.

As for `O=C(O)c1cc(I)ccc1NC(=O)[C@H](Cc1ccccc1)NCc1ccccc1`, the values for the Potency in test [1] and in test [2] were 11.2 µM (active) and 15.8 µM (active), respectively.

These data come from PubChem BioAssay (NCATS).
